Assay outcomes as filed in PubChem BioAssay.
AGP1-GFP MLPCN – modulators of TOR pathway AGP1-GFP in S. cerevisiae | S. cerevisiae AGP1-GFP multiplex flow cytometry, 3 h; GFP as percent of DMSO wells | 320,000 compounds, 0.02% hits | AID 2066 | GFP response vs DMSO, % at 10 µM;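 active means GFP response relative to DMSO above a set limit, near screen average plus 3 SD, cut at about 150% in these data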;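 further: median GFP channel fluorescence of the gated AGP1 strain per well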
CIT2 TOR yeast – alters CIT2-GFP fluorescence in TOR pathway yeast screen; S. cerevisiae CIT2-GFP strain, flow cytometry, 3 h; 100 means same as DMSO wells; GFP response vs DMSO, % at 10 µM; 320,000 compounds, 0.065% hits; AID 2029;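 active means GFP response relative to DMSO above a set limit, near the screen mean plus 3 SD, cut at about 150% in these data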;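 further: ratio of well median GFP fluorescence to mean of DMSO wells on the plate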
RPL19A TOR yeast – alters RPL19A-GFP fluorescence in TOR pathway yeast screen | S. cerevisiae RPL19A-GFP strain, flow cytometry, 3 h; active compounds read low | percent response vs DMSO, % at 10 µM | 330,000 compounds, 0.3% hits;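 active means percent response vs DMSO below 50%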;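 further: median channel GFP fluorescence of the barcoded RPL19A-GFP strain; lower means less RPL19A-GFP as with rapamycin TOR inhibition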
Pemphigus Ab inh – blocks pemphigus antibody binding to human desmoglein-3. 310,000 compounds, 0.48% hits. P32926. DSG3-coupled beads, scFv-anti-DSG3-GFP binding, flow cytometry; active compounds read low. AID 588358. binding (percent of control), % at 10 µM;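 active means binding more than 3 SD below its plate's average and above zero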;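 further: hits lower antibody fragment binding to DSG3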
Target sequence (P32926 whole entry, looked up, the tested form may be a part): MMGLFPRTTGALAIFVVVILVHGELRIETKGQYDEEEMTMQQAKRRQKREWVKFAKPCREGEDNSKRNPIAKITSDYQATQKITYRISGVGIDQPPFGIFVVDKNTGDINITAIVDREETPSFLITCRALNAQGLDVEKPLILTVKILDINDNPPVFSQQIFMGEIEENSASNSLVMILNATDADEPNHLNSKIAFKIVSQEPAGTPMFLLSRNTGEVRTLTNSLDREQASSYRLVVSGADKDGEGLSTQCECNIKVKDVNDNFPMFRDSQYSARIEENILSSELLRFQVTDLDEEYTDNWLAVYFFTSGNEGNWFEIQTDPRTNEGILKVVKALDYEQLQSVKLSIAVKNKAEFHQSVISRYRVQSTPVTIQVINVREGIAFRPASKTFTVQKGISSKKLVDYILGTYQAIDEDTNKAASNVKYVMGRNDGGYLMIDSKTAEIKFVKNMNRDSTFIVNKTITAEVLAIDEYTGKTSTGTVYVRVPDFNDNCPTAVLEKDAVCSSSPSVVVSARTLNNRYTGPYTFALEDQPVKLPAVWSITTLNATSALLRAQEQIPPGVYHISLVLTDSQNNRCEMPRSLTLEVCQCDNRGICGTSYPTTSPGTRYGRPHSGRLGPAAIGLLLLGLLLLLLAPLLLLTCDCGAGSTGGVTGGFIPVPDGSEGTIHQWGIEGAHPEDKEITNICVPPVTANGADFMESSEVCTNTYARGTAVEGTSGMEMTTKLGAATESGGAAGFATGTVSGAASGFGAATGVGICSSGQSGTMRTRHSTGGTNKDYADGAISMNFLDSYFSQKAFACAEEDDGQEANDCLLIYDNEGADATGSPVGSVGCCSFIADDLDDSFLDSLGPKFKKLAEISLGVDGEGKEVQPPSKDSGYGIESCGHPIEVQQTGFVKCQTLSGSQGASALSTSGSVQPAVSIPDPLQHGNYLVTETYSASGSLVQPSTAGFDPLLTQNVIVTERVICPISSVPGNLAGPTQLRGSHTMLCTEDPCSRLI
MEP2 TOR yeast – modulators of TOR pathway MEP2-GFP in S. cerevisiae | S. cerevisiae MEP2-GFP strain, flow cytometry GFP, 3 h; 100% = DMSO control level | GFP response vs DMSO, % at 10 µM | 330,000 compounds, 0.51% hits;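 active means GFP response versus DMSO above a set limit, roughly screen mean plus 3 SD, cut at about 180% in these data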;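 further: median GFP fluorescence of the barcode-gated MEP2-GFP cells per well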
LAP4-GFP MLPCN – alters LAP4-GFP fluorescence in TOR pathway yeast screen. S. cerevisiae LAP4-GFP multiplex, flow cytometry GFP, 3 h; median GFP as percent of DMSO wells. AID 2023. 320,000 compounds, 0.34% hits. GFP response vs DMSO, % at 10 µM;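 active means GFP response vs DMSO above a set limit, about the screen mean plus 3 SD, cut at about 150% in these data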
LAP4 cherry2 – yeast LAP4-GFP modulation, second cherry pick | shares compounds with LAP4-GFP MLPCN | S. cerevisiae LAP4-GFP strain, flow cytometry GFP, 3 h | GFP response vs DMSO, % at 10 µM | 590 compounds, 20% hits | AID 2621;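 active means GFP signal as percent of the solvent control above about 150%, meaning raised reporter expression, limit read from the data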
MEP2 cherry2 – reconfirmed MEP2-GFP TOR pathway modulator in yeast | shares compounds with LAP4-GFP MLPCN | S. cerevisiae MEP2-GFP strain, flow cytometry GFP, 3 h | GFP response vs DMSO, % at 10 µM | 590 compounds, 10% hits;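 active means GFP signal above 150% of the solvent control wells, that is a rise of more than half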;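 further: median channel GFP fluorescence of all gated yeast cells per well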
RPL19A-GFP pick2 – yeast RPL19A-GFP TOR reporter modulation, second cherry pick. GFP response vs DMSO, % at 10 µM. S. cerevisiae RPL19A-GFP strain, flow cytometry GFP, 3 h; active compounds read low; 100% means same as DMSO wells. 590 compounds, 3% hits. shares compounds with LAP4-GFP MLPCN;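 active means under 65% GFP response relative to DMSO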;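 further: median GFP channel fluorescence per well over the all cells gate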
CIT2 GFP CP2 – reconfirmed modulator of CIT2-GFP TOR reporter in yeast. AID 2624. GFP response vs DMSO, % at 10 µM. 590 compounds, 8% hits. shares compounds with LAP4-GFP MLPCN. S. cerevisiae CIT2-GFP strain, flow cytometry GFP, 3 h; DMSO control wells read 100%;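 active means GFP response vs DMSO above about 150%, limit read from the data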;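 further: median green fluorescence per well over all gated yeast cells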
AGP1-GFP pick2 – second confirmation of modulators of TOR reporter AGP1-GFP in yeast | shares compounds with LAP4-GFP MLPCN | S. cerevisiae AGP1-GFP strain, flow cytometry GFP, 3 h | percent response vs DMSO, % at 10 µM | 590 tested, under 10 active | AID 2643;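 active means over 150 percent of DMSO response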;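 further: median GFP channel fluorescence over all cells without mother daughter split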
Yeast autofluor – yeast s288c autofluorescence artifact, counter-screen; shares compounds with LAP4-GFP MLPCN; S. cerevisiae s288c, 520 nm autofluorescence, flow cytometry, 3 h; active compounds read high; zero means same as solvent-only cells; fluorescence change (kMESF span) at 33 µM; 610 tested, under 10 active; AID 2757;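 active means fluorescence span over the dose series, or activity score, above about 33, limit read from the data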
A number is an active result. Shown are actives, neighbours in structure and some others; about 1.2% of the full set was active somewhere.

Screening COc1cc(NC(=O)c2ccccc2[N+](=O)[O-])ccc1NC(=O)c1cc2ccccc2o1 returned AGP1-GFP MLPCN inactive, CIT2 TOR yeast inactive, RPL19A TOR yeast inactive, MEP2 TOR yeast inactive, LAP4-GFP MLPCN inactive and Yeast autofluor inactive.
For O=[N+]([O-])c1ccccc1-c1ccc(/C=N/n2cnnc2)o1 the results were AGP1-GFP MLPCN inactive, CIT2 TOR yeast inactive, RPL19A TOR yeast inactive, Pemphigus Ab inh inactive, MEP2 TOR yeast inactive and LAP4-GFP MLPCN inactive.
For Cc1c(NC(=O)C(C)Sc2n[nH]c(N)n2)c(=O)n(-c2ccccc2)n1C (configuration not stated) the results were AGP1-GFP MLPCN inactive, CIT2 TOR yeast 170, RPL19A TOR yeast inactive, Pemphigus Ab inh inactive, MEP2 TOR yeast 648, LAP4-GFP MLPCN 196, LAP4 cherry2 inactive, MEP2 cherry2 inactive, RPL19A-GFP pick2 inactive, CIT2 GFP CP2 inactive and AGP1-GFP pick2 inactive.
For CC(C)N(C(=O)[C@H]1C[C@H](CC(=O)NCCN2CCOCC2)C(=O)N2CCc3c([nH]c4cc(CCC(=O)N(C)C)ccc34)[C@]12C)C(C)C the results were Pemphigus Ab inh inactive.
CCCCCCCCCCCCCCCC[n+]1cccc2ccccc21 was read as AGP1-GFP MLPCN inactive, CIT2 TOR yeast inactive, RPL19A TOR yeast 11.5, MEP2 TOR yeast inactive, LAP4-GFP MLPCN inactive, LAP4 cherry2 154.3, MEP2 cherry2 inactive, RPL19A-GFP pick2 inactive, CIT2 GFP CP2 inactive, AGP1-GFP pick2 inactive and Yeast autofluor inactive.
COc1cc(N=c2ssnc2Cl)c(OC)cc1Cl was read as AGP1-GFP MLPCN inactive, CIT2 TOR yeast inactive, RPL19A TOR yeast inactive, Pemphigus Ab inh 85, MEP2 TOR yeast inactive, LAP4-GFP MLPCN 162, LAP4 cherry2 159, MEP2 cherry2 inactive, RPL19A-GFP pick2 inactive, CIT2 GFP CP2 inactive, AGP1-GFP pick2 inactive and Yeast autofluor inactive.
CCOC(=O)c1sc2nc(C)cc(C)c2c1N was read as AGP1-GFP MLPCN inactive, CIT2 TOR yeast inactive, RPL19A TOR yeast inactive, Pemphigus Ab inh inactive, MEP2 TOR yeast inactive and LAP4-GFP MLPCN inactive.
Screening C#CCOCCOCCOCCNc1nc(N2CCN(C(=O)CCCCCCCCCCNC(=O)[C@@H](CCSC)n3cc(CCO)nn3)CC2)nc(N2CCN(C(=O)CCCCCCCCCCNC(=O)[C@H](CO)n3cc(CCCCCN)nn3)CC2)n1 returned AGP1-GFP MLPCN inactive, CIT2 TOR yeast inactive, RPL19A TOR yeast inactive, Pemphigus Ab inh inactive, MEP2 TOR yeast inactive and LAP4-GFP MLPCN inactive.
For CC1CC(C)CN(C(=O)COC(=O)CCC(=O)c2cccs2)C1 (configuration not stated) the results were AGP1-GFP MLPCN inactive, CIT2 TOR yeast inactive, RPL19A TOR yeast inactive, Pemphigus Ab inh inactive, MEP2 TOR yeast inactive, LAP4-GFP MLPCN 165, LAP4 cherry2 inactive, MEP2 cherry2 inactive, RPL19A-GFP pick2 inactive, CIT2 GFP CP2 inactive and AGP1-GFP pick2 inactive.
Screening Cc1ccc(C(=O)/C=C\C(=O)c2ccc(C)cc2)cc1 returned AGP1-GFP MLPCN inactive, CIT2 TOR yeast inactive, RPL19A TOR yeast inactive, Pemphigus Ab inh inactive, MEP2 TOR yeast inactive, LAP4-GFP MLPCN 168, LAP4 cherry2 inactive, MEP2 cherry2 inactive, RPL19A-GFP pick2 inactive, CIT2 GFP CP2 inactive and AGP1-GFP pick2 inactive.
`COc1ccc(C(=O)NC2CCCN(Cc3ccc(Cl)cc3)C2)c(OC)c1` (configuration not stated) gave AGP1-GFP MLPCN inactive, CIT2 TOR yeast inactive, RPL19A TOR yeast inactive, Pemphigus Ab inh inactive, MEP2 TOR yeast inactive and LAP4-GFP MLPCN inactive.
`CCOC(=O)C1CCCN(C(=O)C(CCSC)NC(=O)COc2ccccc2)C1` (configuration not stated) gave Pemphigus Ab inh inactive.
`O=C1ON=C(c2ccccc2)/C1=C/c1ccc(-c2ccccc2[N+](=O)[O-])o1` gave AGP1-GFP MLPCN inactive, CIT2 TOR yeast inactive, RPL19A TOR yeast inactive, Pemphigus Ab inh inactive, MEP2 TOR yeast inactive, LAP4-GFP MLPCN 179, LAP4 cherry2 150, MEP2 cherry2 inactive, RPL19A-GFP pick2 inactive, CIT2 GFP CP2 inactive, AGP1-GFP pick2 inactive and Yeast autofluor inactive.
CC(/C=C/C(=O)c1ccc(C)cc1)=C\c1ccccc1 was read as AGP1-GFP MLPCN inactive, CIT2 TOR yeast inactive, RPL19A TOR yeast inactive, Pemphigus Ab inh inactive, MEP2 TOR yeast inactive and LAP4-GFP MLPCN inactive.
Fc1cccc(Nc2ncnc3c2cnn3-c2ccccc2)c1 was read as AGP1-GFP MLPCN inactive, CIT2 TOR yeast inactive, RPL19A TOR yeast inactive, Pemphigus Ab inh inactive, MEP2 TOR yeast inactive, LAP4-GFP MLPCN 157, LAP4 cherry2 inactive, MEP2 cherry2 inactive, RPL19A-GFP pick2 inactive, CIT2 GFP CP2 inactive, AGP1-GFP pick2 inactive and Yeast autofluor inactive.
CCOC(=O)c1c(C)oc2c1c(C(c1ccncc1)N1CCOCC1)c(O)c1ccccc12 (configuration not stated) was read as CIT2 TOR yeast inactive, RPL19A TOR yeast inactive, MEP2 TOR yeast inactive, LAP4-GFP MLPCN 185 and Yeast autofluor inactive.
O=C(CSc1cn[nH]n1)Nc1ccccc1F was read as AGP1-GFP MLPCN inactive, CIT2 TOR yeast inactive, RPL19A TOR yeast inactive, Pemphigus Ab inh inactive, MEP2 TOR yeast inactive and LAP4-GFP MLPCN inactive.
For COc1cc(/C=C2\C(=O)ON=C2c2ccccc2)cc(OC)c1OC the results were AGP1-GFP MLPCN inactive, CIT2 TOR yeast inactive, RPL19A TOR yeast inactive, Pemphigus Ab inh inactive, MEP2 TOR yeast inactive, LAP4-GFP MLPCN inactive, LAP4 cherry2 195, MEP2 cherry2 inactive, RPL19A-GFP pick2 inactive, CIT2 GFP CP2 inactive, AGP1-GFP pick2 inactive and Yeast autofluor inactive.
